Measurements: PubChem BioAssay (Tox21)
Results filed as inconclusive are left out. Calls of active or inactive are those of the source. Unless noted, calls come from the whole dose curve.

What was measured:
[1] = Nuclear factor erythroid 2-related factor 2/antioxidant responsive element (Nrf2/ARE) small molecule agonists: qHTS cell viability counter screen in human keratinocytes (AID 1919968; active = well fitted curve in the direction sought with a large enough effect in the repeat runs; an effect the other way counts as inactive or inconclusive; note: nearly all actives have a fitted effect of over 55% in size; note: potency is the fitted concentration of half-maximal effect)
Method in brief: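 CellTiter-Fluor fluorescence, read 1 h after reagent, gave viability in the same wells as the ARE-luciferase assay. KeratinoSens cells (1,500/well) had 23 h compound exposure at 37 C/5% CO2 following 5 h plating.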

[2] = Nuclear factor erythroid 2-related factor 2/antioxidant responsive element (Nrf2/ARE) small molecule agonists: luciferase reporter gene qHTS assay in human keratinocytes (AID 1919969); note: nearly all actives have a fitted effect of over 35% in size; note: potency is the fitted concentration of half-maximal effect
[3] = target: Gonadotropin-releasing hormone receptor (Homo sapiens) (UniProt P30968); assay: Human gonadotropin-releasing hormone receptor (GnRHR) small molecule agonists, calcium flux assay in GnRHR-HEK293 cells (AID 1920063); note: nearly all actives have a fitted effect of over 35% in size
Chain of Gonadotropin-releasing hormone receptor (Homo sapiens) (P30968 whole entry, looked up): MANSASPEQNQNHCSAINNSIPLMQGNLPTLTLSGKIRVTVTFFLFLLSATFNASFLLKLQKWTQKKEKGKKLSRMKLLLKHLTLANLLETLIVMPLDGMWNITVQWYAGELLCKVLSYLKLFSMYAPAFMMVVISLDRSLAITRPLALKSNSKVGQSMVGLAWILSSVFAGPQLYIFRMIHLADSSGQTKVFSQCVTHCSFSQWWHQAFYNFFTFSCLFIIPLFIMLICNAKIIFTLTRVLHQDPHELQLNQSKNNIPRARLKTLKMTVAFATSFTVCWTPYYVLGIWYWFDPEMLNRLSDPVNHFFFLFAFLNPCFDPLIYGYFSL
Method in brief: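 Agonist mode: compounds at 15 concentrations, in triplicate, went onto calcium dye-loaded GnRHR-HEK293 cells. Intracellular calcium was then followed as 480/540 nm fluorescence at 1 s intervals over 3 min.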

[4] = target: KiSS-1 receptor (Homo sapiens) (UniProt Q969F8); assay: Human kisspeptin (KISS1R) small molecule agonists, calcium flux assay in KISS1R-HEK293 cells (AID 1920064; active = well fitted curve in the direction sought with a large enough effect in the repeat runs; an effect the other way counts as inactive or inconclusive)
Chain of KiSS-1 receptor (Homo sapiens) (Q969F8 whole entry, looked up): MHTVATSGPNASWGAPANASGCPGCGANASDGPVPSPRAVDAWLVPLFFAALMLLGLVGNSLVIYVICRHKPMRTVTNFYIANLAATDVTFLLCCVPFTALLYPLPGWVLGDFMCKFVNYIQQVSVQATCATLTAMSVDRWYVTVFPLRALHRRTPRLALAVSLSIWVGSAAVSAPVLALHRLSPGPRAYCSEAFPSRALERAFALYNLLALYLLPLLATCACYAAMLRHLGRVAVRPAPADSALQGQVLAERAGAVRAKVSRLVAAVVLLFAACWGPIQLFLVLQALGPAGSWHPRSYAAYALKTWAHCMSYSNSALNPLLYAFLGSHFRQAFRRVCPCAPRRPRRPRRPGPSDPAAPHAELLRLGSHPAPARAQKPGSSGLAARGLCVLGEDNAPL
Method in brief: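 Agonist mode: intracellular calcium rise tracked at 1 s intervals over 3 min (480/540 nm) immediately after compound addition to dye-loaded KISS1R-HEK293 stable cells. Each compound tested at 15 concentrations in triplicate.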

[5] = G protein-coupled receptor (GPCR) small molecule agonists, calcium flux assay: HEK293 wild type cell line counter screen (AID 1920065)
Method in brief: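 Calcium flux counter screen: compound added in agonist mode at 15 concentrations in triplicate to dye-loaded parental HEK293 cells. Fluorescence (480/540) read kinetically for 3 min; ATP served as positive control.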

[6] = p53 small molecule agonists, cell-based qHTS assay with human liver microsomes (AID 1963577);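 note: p53 response element beta-lactamase reporter cells with liver microsomes plus NADPH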
Method in brief: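 With metabolic activation: human liver microsomes (0.5 mg/mL final) plus NADPH (0.5 mg/mL final) added alongside compounds to p53RE-bla cells; 16 h 37 C exposure; beta-lactamase read by LiveBLAzer fluorescence.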

[7] = p53 small molecule agonists, cell-based qHTS assay with rat liver microsomes (AID 1963578)
Method in brief: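 Metabolic activation by rat liver microsomes and NADPH, each 0.5 mg/mL final, added right after compounds to p53RE-bla reporter cells (4,000/well, plated 5 h earlier). 16 h at 37 C, then LiveBLAzer substrate for 2 h at room temperature in the dark; fluorescence read-out.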

[8] = p53 small molecule agonists, cell-based qHTS assay with human liver microsomes: qHTS cell viability counter screen (AID 1963579); note: nearly all actives have a fitted effect of over 45% in size; note: potency is the fitted concentration of half-maximal effect
Method in brief: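 Metabolic activation used human liver microsomes and NADPH, both 0.5 mg/mL final, over 16 hours at 37 C on p53RE-bla cells (4,000/well). Cytotoxicity measured by CellTiter-Glo luminescence, 30 min at room temperature.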

[9] = p53 small molecule agonists, cell-based qHTS assay: qHTS cell viability counter screen (AID 1963581); note: nearly all actives have a fitted effect of over 45% in size; note: potency is the fitted concentration of half-maximal effect
Method in brief: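 Counter screen read by CellTiter-Glo luminescence (ATP content, 30 min at room temperature), run in the same wells as the beta-lactamase reporter read. HCT-116 p53RE-bla cells saw compounds for 16 h at 37 C.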

[10] = target: 5-hydroxytryptamine receptor 2A (Homo sapiens) (UniProt P28223); assay: 5-hydroxytryptamine receptor 2A (HTR2A) small molecule agonists, cell-based qHTS assay (AID 1963587); note: nearly all actives have a fitted effect of over 30% in size; note: potency is the fitted concentration of half-maximal effect
Chain of 5-hydroxytryptamine receptor 2A (Homo sapiens) (P28223 whole entry, looked up): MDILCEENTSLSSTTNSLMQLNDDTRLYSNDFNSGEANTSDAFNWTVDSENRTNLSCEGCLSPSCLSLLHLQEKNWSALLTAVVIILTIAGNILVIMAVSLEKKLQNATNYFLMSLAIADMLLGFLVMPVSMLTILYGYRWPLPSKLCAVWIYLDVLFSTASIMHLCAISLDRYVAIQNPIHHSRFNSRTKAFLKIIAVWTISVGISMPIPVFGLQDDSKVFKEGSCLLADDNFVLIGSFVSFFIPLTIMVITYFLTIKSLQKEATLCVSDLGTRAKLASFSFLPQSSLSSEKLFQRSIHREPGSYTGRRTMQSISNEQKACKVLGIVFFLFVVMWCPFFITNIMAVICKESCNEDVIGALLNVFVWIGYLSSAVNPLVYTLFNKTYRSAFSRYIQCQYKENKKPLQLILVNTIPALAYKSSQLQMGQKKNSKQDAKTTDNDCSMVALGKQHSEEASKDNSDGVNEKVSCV
Method in brief: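 CHO cells stably expressing human HTR2A, plated 18 h, loaded with calcium dye 1 h at 37 C. Agonist mode: compounds added and intracellular calcium fluorescence recorded kinetically for 2 min at 1 sec intervals.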

[11] = target: Muscarinic acetylcholine receptor M1 (Homo sapiens) (UniProt P11229); assay: Cholinergic receptor muscarinic 1 (CHRM1) small molecule antagonists, cell-based qHTS assay (AID 1963588); note: nearly all actives have a fitted effect of over 40% in size
Chain of Muscarinic acetylcholine receptor M1 (Homo sapiens) (P11229 whole entry, looked up): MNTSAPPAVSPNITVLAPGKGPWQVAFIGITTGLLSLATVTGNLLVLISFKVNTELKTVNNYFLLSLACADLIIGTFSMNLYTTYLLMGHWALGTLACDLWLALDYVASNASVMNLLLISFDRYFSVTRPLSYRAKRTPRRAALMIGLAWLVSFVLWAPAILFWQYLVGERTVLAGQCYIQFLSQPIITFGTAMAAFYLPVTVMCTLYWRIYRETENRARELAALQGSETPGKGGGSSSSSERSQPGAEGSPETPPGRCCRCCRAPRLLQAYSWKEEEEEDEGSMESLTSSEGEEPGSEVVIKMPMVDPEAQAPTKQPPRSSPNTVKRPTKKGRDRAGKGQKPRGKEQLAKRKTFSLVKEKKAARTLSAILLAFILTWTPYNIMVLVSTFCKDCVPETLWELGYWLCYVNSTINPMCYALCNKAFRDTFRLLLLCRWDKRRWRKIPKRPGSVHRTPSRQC
Method in brief: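 Compounds were tested at 15 concentrations in three independent runs. Dye-loaded CHRM1-CHO cells were exposed 5 min at room temperature before stimulation by acetylcholine added at 50nM. Intracellular calcium was read kinetically on FDSS for 3 min.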

[12] = target: Muscarinic acetylcholine receptor M1 (Homo sapiens) (UniProt P11229); assay: Cholinergic receptor muscarinic 1 (CHRM1) small molecule agonists, cell-based qHTS assay (AID 1963589); note: nearly all actives have a fitted effect of over 35% in size
Method in brief: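 Agonist-mode calcium-flux screen: compounds at 15 concentrations, three independent runs, were pin-transferred onto dye-loaded human CHRM1-CHO cells. Fluorescence was then recorded kinetically every second over minutes.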

[13] = cAMP Responsive Elements (CRE) small molecule antagonists, cell-based qHTS assay (AID 1963591; active = well fitted inhibition curve with a large enough effect in the signal ratio in the repeat runs, not every such curve was filed as active; the % refers to the signal ratio)
Method in brief: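 Antagonist mode: compounds are added alongside the adenylyl cyclase activator NKH477 (0.25 uM final) to CRE-bla HEK293T cells for 3 h. LiveBLAzer FRET substrate, 2 h at room temperature, reports bla expression.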

[14] = target: Beta-2 adrenergic receptor (Homo sapiens) (UniProt P07550); assay: Adrenergic beta2 receptor (ADRB2) small molecule antagonists, cell-based qHTS assay (AID 1963592); note: series mostly up to about 92 µM; nearly all actives have a fitted effect of over 50% in size
Chain of Beta-2 adrenergic receptor (Homo sapiens) (P07550 whole entry, looked up): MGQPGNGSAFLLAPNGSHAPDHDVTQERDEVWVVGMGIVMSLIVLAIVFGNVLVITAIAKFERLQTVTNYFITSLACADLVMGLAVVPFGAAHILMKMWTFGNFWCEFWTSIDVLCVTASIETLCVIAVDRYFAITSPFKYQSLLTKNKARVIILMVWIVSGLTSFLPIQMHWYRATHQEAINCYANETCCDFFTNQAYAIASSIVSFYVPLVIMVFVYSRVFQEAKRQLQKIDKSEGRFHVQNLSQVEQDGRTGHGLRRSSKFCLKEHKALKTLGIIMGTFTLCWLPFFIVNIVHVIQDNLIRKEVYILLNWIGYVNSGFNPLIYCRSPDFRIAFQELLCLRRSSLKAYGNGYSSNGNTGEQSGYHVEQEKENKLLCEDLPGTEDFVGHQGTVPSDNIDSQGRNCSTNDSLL
Method in brief: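 Assay format: CHO-ADRB2 cells, 18-20hr seeding at 37C/5% CO2, then compound plus 1nM isoproterenol agonist mix for 0.5hr RT. Homogeneous time-resolved fluorescence cAMP detection after 1hr, expressed as 665/615 nm ratio.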

[15] = target: Beta-2 adrenergic receptor (Homo sapiens) (UniProt P07550); assay: Adrenergic beta2 receptor (ADRB2) small molecule agonists, cell-based qHTS assay (AID 1963593);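 note: CHO cells stably overexpressing human ADRB2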
Method in brief: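 CHO cells stably over-expressing ADRB2 were plated overnight at 37C, then dosed with compounds plus a stimulation mix containing 100uM IBMX and 25uM Ro-20-1724 for 0.5hr at room temperature. cAMP was measured by HTRF competition, 1hr.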

[16] = target: D(2) dopamine receptor (Homo sapiens) (UniProt P14416); assay: Dopamine D2 receptor (DRD2) small molecule antagonists, cell-based qHTS assay (AID 1963595; active = well fitted inhibition curve with a large enough effect in the signal ratio in the repeat runs, with a control signal flat; the % refers to the signal ratio; note: potency is the fitted concentration of half-maximal effect)
Chain of D(2) dopamine receptor (Homo sapiens) (P14416 whole entry, looked up): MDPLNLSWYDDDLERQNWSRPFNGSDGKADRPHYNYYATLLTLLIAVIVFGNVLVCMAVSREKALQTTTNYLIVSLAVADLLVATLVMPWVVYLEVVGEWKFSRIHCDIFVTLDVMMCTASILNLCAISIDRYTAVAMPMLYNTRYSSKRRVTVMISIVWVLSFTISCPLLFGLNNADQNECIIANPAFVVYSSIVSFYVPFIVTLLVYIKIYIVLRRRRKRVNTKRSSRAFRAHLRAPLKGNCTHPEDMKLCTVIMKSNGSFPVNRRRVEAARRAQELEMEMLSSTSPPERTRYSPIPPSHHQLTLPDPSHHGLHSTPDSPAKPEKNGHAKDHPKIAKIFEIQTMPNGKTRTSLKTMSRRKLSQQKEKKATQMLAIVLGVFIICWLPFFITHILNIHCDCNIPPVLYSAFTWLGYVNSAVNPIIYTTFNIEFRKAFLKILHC
Method in brief: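 HEK293 cells stably expressing DRD2, preincubated with 0.1 mM Ro20-1724 and compounds 10 min, were stimulated with 200 nM NKH477 plus 12 nM quinpirole for 30 min at room temperature; cAMP measured by HTRF (665/620 nm).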

[17] = target: 5-hydroxytryptamine receptor 2A (Homo sapiens) (UniProt P28223); assay: 5-hydroxytryptamine receptor 2A (HTR2A) small molecule antagonists, cell-based qHTS assay (AID 1963586); note: nearly all actives have a fitted effect of over 45% in size
Method in brief: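 CHO cells stably expressing human HTR2A were plated for 18 h at 37 C, then loaded with calcium dye for 1 h. Compounds were preincubated 5 min at room temperature before DOI (4 nM solution) was added. Kinetic fluorescence was read for 3 min.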

[18] = target: D(2) dopamine receptor (Homo sapiens) (UniProt P14416); assay: Dopamine D2 receptor (DRD2) small molecule agonists, cell-based qHTS assay (AID 1963594); note: nearly all actives have a fitted effect of over 35% in size
Method in brief: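 HEK293 cells stably expressing human DRD2, pre-treated with PDE inhibitor Ro20-1724 (0.1 mM final) and compound 10 min at room temperature, then stimulated with NKH477 (200nM […]) for 30 min. cAMP read by HTRF (665/620 nm).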

[19] = cAMP Responsive Elements (CRE) small molecule agonists, cell-based qHTS assay (AID 1963590)
Method in brief: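 Agonist mode: compound added to CRE-bla HEK 293T cells (2,000/well, 18 h after plating) for 3 h at 37 C/5% CO2. Reporter activity detected via FRET beta-lactamase substrate, 2 h room-temperature loading.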

[20] = p53 small molecule agonists, cell-based qHTS assay (AID 1963582; active = well fitted activation curve with a large enough effect in the signal ratio in the repeat runs, not every such curve was filed as active; the % refers to the signal ratio)
Method in brief: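 Read-out is beta-lactamase FRET fluorescence after 2 h at room temperature with LiveBLAzer B/G substrate. p53 response element-bla cells were treated 16 h at 37 C with compounds in DMSO, added 5 h after seeding.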

Measured: Potency

O=C(OCC(COC(=O)c1ccccc1)(COC(=O)c1ccccc1)COC(=O)c1ccccc1)c1ccccc1
inactive: [1] | [2] | [3] | [4] | [5] | [6] | [7] | [8] | [9] | [10] | [11] | [12] | [13] | [14] | [15] | [16]

CCCC(c1cc(C(C)(C)C)c(O)cc1C)c1cc(C(C)(C)C)c(O)cc1C
inactive: [2] | [3] | [4] | [5] | [6] | [7] | [17] | [11] | [12] | [14] | [18]
active: [1] 6.94 µM | [8] 9.24 µM | [9] 5.83 µM | [10] 9.89 µM | [16] 24.6 µM

CCCCCCCCOc1ccccc1C(=O)Nc1ccc(C(=O)OCC[N+](C)(CC)CC)cc1
inactive: [1] | [2] | [3] | [4] | [5] | [6] | [7] | [8] | [9] | [12] | [18]

CC(=O)C(C)=O
inactive: [1] | [2] | [3] | [4] | [5] | [6] | [7] | [8] | [9] | [17] | [10] | [11] | [12] | [19] | [13] | [14] | [15] | [18]

CCc1ccc(C(=O)C(C)CN2CCCCC2)cc1 (stereo not given)
inactive: [1] | [2] | [3] | [4] | [5] | [6] | [7] | [8] | [9] | [20] | [19] | [18]

OC[C@@H](O)[C@H](O)[C@@H](O)[C@@H](O)CO
inactive: [1] | [2] | [3] | [4] | [5] | [6] | [7] | [8] | [9] | [20] | [19] | [13] | [14] | [15] | [18] | [16]

C=CC(=O)OCC(Br)CBr (stereo not given)
inactive: [1] | [3] | [4] | [5] | [6] | [7] | [8] | [9] | [20] | [10] | [11] | [19] | [13] | [14] | [18] | [16]
active: [2] 68.6 µM

CCn1cc(C(=O)O)c(=O)c2cc(F)c(N3CCNCC3)cc21
inactive: [1] | [2] | [3] | [4] | [5] | [6] | [7] | [8] | [9] | [20] | [19] | [13] | [14] | [15] | [18] | [16]

CCCN(CCC)c1c([N+](=O)[O-])cc(C(F)(F)F)c(N)c1[N+](=O)[O-]
active: [1] 24.3 µM | [9] 18.2 µM
inactive: [2] | [3] | [4] | [5] | [6] | [7] | [8] | [20] | [12] | [14] | [15] | [18]

CCN(CC)CCNC(=O)c1cc(Cl)c(N)cc1OC
inactive: [1] | [2] | [3] | [4] | [5] | [6] | [7] | [8] | [9] | [20] | [19] | [13] | [14] | [18]
active: [16] 1.68 µM

Oc1ccc(-c2ccc(O)cc2)cc1
inactive: [1] | [3] | [4] | [5] | [6] | [7] | [8] | [9] | [17] | [10] | [11] | [12] | [13] | [14] | [18] | [16]
active: [2] 30.8 µM

COc1ccc(CN2CCN(C(c3ccc(F)cc3)c3ccc(F)cc3)CC2)c(OC)c1OC
active: [1] 21.1 µM | [9] 15.8 µM
inactive: [2] | [3] | [4] | [5] | [6] | [7] | [8] | [10] | [12] | [14] | [15] | [18]

CC(C)OC(=O)c1ccccc1
inactive: [1] | [2] | [3] | [4] | [5] | [6] | [7] | [8] | [9] | [17] | [10] | [11] | [19] | [13] | [14] | [18] | [16]

CC1CC(C)C(=O)C1=O (stereo not given)
inactive: [1] | [2] | [3] | [4] | [5] | [6] | [7] | [8] | [9] | [17] | [10] | [12] | [19] | [18] | [16]

CCN1CN(CC)CN(CC)C1
inactive: [1] | [2] | [3] | [4] | [5] | [6] | [7] | [8] | [9] | [17] | [10] | [12] | [19] | [14] | [18] | [16]

CCCCOc1ccc(OCCCN2CCOCC2)cc1
inactive: [1] | [2] | [3] | [4] | [5] | [6] | [7] | [8] | [9] | [20] | [19] | [14] | [15] | [16]

CC(C)CCCC(C)(C)O
inactive: [1] | [2] | [3] | [4] | [5] | [6] | [7] | [8] | [9] | [10] | [11] | [12] | [19] | [13] | [14] | [16]
